An excerpt weighted towards active compounds, which were near 2.3% of everything screened.
MIN6 prolif – inducers of beta-cell replication in MIN6 cells; AID 2380; hit rate 0.29% among 330,000; proliferation, % at 10 µM; MIN6 cells proliferation, ATPlite luminescence, 48 h; cells starved in 0.2% serum; 100% = growth in 10% serum;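 active = compounds whose signal lies at least 3.5 SD above the mean of all wells on their plate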;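 also: 0% = DMSO-treated cells in low-serum medium and 100% = 10% serum control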
TAG inh – inhibitors of triacylglycerol accumulation | H9c2 cells, Nile Red lipid (TAG) fluorescence; cells loaded with 200 µM oleic acid | inhibition, % at 12.5 µM | hit rate 0.66% among 230,000;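 active = pattern-corrected inhibition of lipid staining of at least 50% with the nuclear-stain viability signal not falling by more than 50%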;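 also: 0% = DMSO wells and 100% = triacsin C control wells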
aDG glyco act – increases alpha dystroglycan glycosylation. Pro5-aDG cells, alpha-DG glycosylation AlphaScreen (IIH6); 0% Pro5, 100% B10-LARGE cell signal. activation, % at 10 µM. hit rate 0.22% among 360,000;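 active = activation of at least 8% versus controls, or a plate z-score of at least 8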;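 also: Pro5 are CHO cells carrying HIG-tagged alpha-DG that lacks glycosylation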
m-calpain inh – blocks pig calpain II enzyme activity; purified calpain II, fluorogenic peptide substrate, 30 min; inhibition, % at 16 µM; hit rate 0.37% among 220,000; AID 1236;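 active = inhibition above about 50%, limit read from the data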
Cardio protect – myocardial damage modulation in H9c2 cells | H9c2 cardiomyocytes, H2O2 injury protection, ATPLite, 2 h | protection from H2O2 cell death, % at 20 µM | hit rate 0.63% among 360,000 | AID 588492;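 active = compounds giving at least 50% protection of heart cells from peroxide-induced death in the single-dose screen, raw or plate-pattern-corrected value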;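 also: 0% = DMSO wells with peroxide and 100% = DMSO wells without peroxide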
FAS-TE inh – FAS thioesterase (human) inhibition. P49327. recombinant FAS-TE, OMFH fluorogenic substrate, fluorescence endpoint. inhibition, % at 15 µM. hit rate 0.67% among 360,000. AID 602261;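 active = compounds whose normalised, plate-corrected inhibition of enzyme fluorescence in the single-dose primary screen is 50% or more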;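 also: 0% = DMSO with enzyme and 100% = substrate without enzyme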
FAS-TE conf – FAS thioesterase (human) inhibition, confirmation; shares compounds with FAS-TE inh; recombinant FAS-TE, OMFH fluorogenic substrate, fluorescence; inhibition, % at 15 µM; hit rate 45% among 2,300; AID 624325;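 active = compounds inhibiting the enzyme by at least 50% at 15 µM in any one of the replicates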;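 also: 0% = enzyme with DMSO only and 100% = wells lacking enzyme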
Starred values were filed as active, the others as inactive.

O=C(NCC1CCCO1)C1CC(=O)N(c2ccc(Cl)cc2)C1 (centres undefined) was read as MIN6 prolif 2.8, aDG glyco act 0.0, Cardio protect -1.0 and FAS-TE inh -0.5.
Screening COc1ccc2sc(-c3ccc(S(C)(=O)=O)cc3)c(-c3ccc4c(c3)OCCO4)c2c1 returned MIN6 prolif -3.6, TAG inh 24.3, aDG glyco act -0.4, Cardio protect 13.2, FAS-TE inh 57.4* and FAS-TE conf 22.3.
For COc1ccc(C(=O)Nc2cccc3cccnc23)cc1OC the results were MIN6 prolif 1.7, aDG glyco act 0.0, m-calpain inh 15.3, Cardio protect 25.0 and FAS-TE inh 2.9.
Screening O=C(Cn1ncc2c(=O)oc3ccccc3c21)NC1CC1 returned MIN6 prolif -0.6, TAG inh -2.6, aDG glyco act 0.0, m-calpain inh -26.9, Cardio protect 5.8 and FAS-TE inh -12.3.
For O=C(CSc1nc2ccccc2n1S(=O)(=O)c1cccc([N+](=O)[O-])c1)NCCc1ccccc1 the results were MIN6 prolif -0.1, aDG glyco act -0.1, m-calpain inh 23.8, Cardio protect -0.7, FAS-TE inh 76.1* and FAS-TE conf 69.1*.
O=C(NCCc1cccs1)C12CN(Cc3ccccc3)CC1C(c1cccc([N+](=O)[O-])c1)=NO2 (centres undefined) was read as MIN6 prolif -5.3, TAG inh 1.6, aDG glyco act 0.1, m-calpain inh -178.4, Cardio protect -10.6, FAS-TE inh 51.1* and FAS-TE conf 40.5.
`CC1CCCN(S(=O)(=O)c2ccc(NC(=O)Cc3ccc(S(=O)(=O)N4CCOCC4)s3)cc2)C1` (centres undefined) gave MIN6 prolif -7.0, TAG inh -23.1, aDG glyco act 0.4, Cardio protect -4.8, FAS-TE inh 61.0* and FAS-TE conf 27.6*.
CCOC(=O)C1CCN(c2nc3c(C)cccn3c(=O)c2/C=C(\C#N)S(=O)(=O)c2ccccc2)CC1 was read as MIN6 prolif -1.6, TAG inh -4.9, aDG glyco act 2.7, m-calpain inh -20.4, Cardio protect 11.0, FAS-TE inh 64.8* and FAS-TE conf 5.2.
Screening O=C(NNS(=O)(=O)c1ccc([N+](=O)[O-])cc1)c1cnn(-c2ccccc2)c1-n1cccc1 returned MIN6 prolif -1.0, TAG inh 1.6, aDG glyco act -0.1, m-calpain inh -2.5, Cardio protect 0.0, FAS-TE inh 65.4* and FAS-TE conf 74.6*.
Screening CCNc1ccc(S(=O)(=O)N(C)C)cc1NCC(=O)Nc1ccc(F)c(Cl)c1 returned MIN6 prolif 1.9, aDG glyco act -0.3, m-calpain inh 8.6, Cardio protect -25.2, FAS-TE inh 58.5* and FAS-TE conf 38.7*.
COc1cc(/C=C(\C#N)c2nc3ccccc3s2)cc([N+](=O)[O-])c1O was read as MIN6 prolif -4.7, aDG glyco act -0.4, m-calpain inh -46.4, Cardio protect -18.8, FAS-TE inh 50.6* and FAS-TE conf 46.4*.
CCc1nc(SCC(=O)NC2CCCC2)c2oc3ccccc3c2n1 was read as MIN6 prolif 0.2, aDG glyco act 0.9, Cardio protect -7.5 and FAS-TE inh -3.3.
For CC(=O)c1cccc(-c2ccnc3c2CC(C(=O)Nc2cccc(OC(F)(F)F)c2)O3)c1 (centres undefined) the results were TAG inh -11.3, aDG glyco act 0.2, Cardio protect -4.8, FAS-TE inh 53.7* and FAS-TE conf 56.7*.
For CC(C)c1ccc2[nH]c3c(c2c1)[C@@H]1CCN2C(=O)CCC[C@H](C3)[C@H]12 the results were MIN6 prolif -1.9, TAG inh -24.8, aDG glyco act 0.9, Cardio protect -17.6 and FAS-TE inh -1.5.
CCOC(=O)C1(Cc2cccc(OC)c2)CCCN(C(=O)CCN2CCCO2)C1 (centres undefined) was read as MIN6 prolif -3.4, TAG inh -8.2, aDG glyco act 0.0, Cardio protect 6.0 and FAS-TE inh -5.3.
CC(=O)c1ccc(N2CCN(C(=O)c3cc(-c4ccncc4)nc4ccc(Cl)cc34)CC2)cc1 was read as MIN6 prolif -5.8, TAG inh 17.2, aDG glyco act 0.2, Cardio protect 49.4 and FAS-TE inh 8.2.
For O=C(NCCN1CCOCC1)c1ccccc1Cl the results were MIN6 prolif -2.4, aDG glyco act -0.1, Cardio protect -1.2 and FAS-TE inh -5.0.
`CCCCn1c(CCl)nc2cc(S(=O)(=O)N3CCOCC3)ccc21` gave MIN6 prolif -6.0, TAG inh 18.1, aDG glyco act 0.0, Cardio protect 7.9 and FAS-TE inh -4.5.
For Cc1c(C)c2ccc(OCC(=O)N3CCN(c4ccccc4)CC3)cc2oc1=O the results were MIN6 prolif -0.6, aDG glyco act 0.1, Cardio protect -6.7, FAS-TE inh 56.4* and FAS-TE conf 63.5*.
`N#Cc1ccc(Oc2nc(C#N)cc(-c3ccccc3)n2)cc1` gave MIN6 prolif 5.0, TAG inh -52.0, aDG glyco act 0.7, m-calpain inh 5.3, Cardio protect -5.0 and FAS-TE inh 44.0.
CC(=O)c1sc(NC(=O)C2CC(=O)N(Cc3ccccc3)C2)nc1-c1ccccc1 (centres undefined) was read as MIN6 prolif -1.4, TAG inh 7.3, aDG glyco act -0.2, Cardio protect 0.6 and FAS-TE inh -13.5.
For Cc1cc2nc(/N=C(\N)NC(=O)N3c4ccccc4Sc4ccccc43)nc(C)c2cc1C the results were TAG inh 41.2, aDG glyco act 0.3, m-calpain inh -24.1, Cardio protect -1.1, FAS-TE inh 61.6* and FAS-TE conf 14.4.
`O=c1[nH]c(=O)c2cc([N+](=O)[O-])cc([N+](=O)[O-])c2[nH]1` gave MIN6 prolif -2.7, TAG inh 4.9, aDG glyco act 0.2, m-calpain inh -5.9, Cardio protect -2.2 and FAS-TE inh 2.2.
`CC(=O)c1ccc(N2CCN(C(=O)Nc3ccc(F)cc3)CC2)cc1` gave MIN6 prolif -1.9, TAG inh -7.4, aDG glyco act 0.2, m-calpain inh 15.1, Cardio protect -4.2 and FAS-TE inh -3.9.
For COc1ccc(C2CC(c3ccccc3)=NN2C(=O)COC(=O)c2cccc(S(=O)(=O)N3CCOCC3)c2)cc1 (centres undefined) the results were MIN6 prolif -1.0, TAG inh 4.8, aDG glyco act 0.2, m-calpain inh -23.8, Cardio protect 0.0, FAS-TE inh 69.6* and FAS-TE conf 13.3.
For COc1ccccc1NS(=O)(=O)c1cc(NC(=O)c2sccc2C)ccc1N1CCOCC1 the results were MIN6 prolif -2.4, TAG inh 15.7, aDG glyco act -0.2, m-calpain inh -54.1, Cardio protect 9.1 and FAS-TE inh 30.2.
